Consider three molecules from PubChem BioAssay (EPA / NIEHS).

The structures appear in SMILES notation. Where “and” joins values, the source holds several entries; their conditions need not be identical. Equal entries are not always repeated. Calls of active or inactive are those of the source. The calls were made as follows: active = hit-call score of the fitted dose curve at least 0.9, where 1 is the maximum; inactive = score below 0.9.

Test [1] can be described thus: BSK_CASM3C_SRB: Viability Assessment in the BioMAP Diversity Plus: CASM3C Assay (AID 2283050).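 Also: total protein by SRB staining as cytotoxicity measure in parallel cultures; cells exposed to compound for 24 h.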 As to conditions: primary human coronary artery smooth muscle cells.
Read-out in test [2]: Tissue Factor, F3 (gene 2152)
Briefly: BSK_CASM3C_TissueFactor: BioMAP Diversity Plus: CASM3C Assay for Tissue Factor Biomarker Activity (AID 2283052).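 Also: cell surface tissue factor protein level read by ELISA.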 As to conditions: primary human coronary artery smooth muscle cells; actives raise or lower the signal.

Read-out in test [3]: Interferon-gamma inducible Protein 10 (IP10), CXCL10 (gene 3627)
Briefly: BSK_hDFCGF_IP10: BioMAP Diversity Plus: hDFCGF Assay for Interferon-gamma inducible Protein 10 (IP10) Biomarker Activity (AID 2283053). As to conditions: primary human foreskin fibroblasts; actives raise or lower the signal. The method in brief: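 ELISA quantification of IP-10 after a 24 h chemical exposure of human dermal foreskin fibroblast primary cultures. Both increases and decreases versus DMSO fitted.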

Read-out in test [4]: Urokinase-type plasminogen activator receptor (uPAR), PLAUR (gene 5329)
Nature of the test: BSK_CASM3C_uPAR: BioMAP Diversity Plus: CASM3C Assay for Urokinase-type plasminogen activator receptor (uPAR) Biomarker Activity (AID 2283054).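 Also: cell-surface uPAR protein level quantified by ELISA.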 The following applies: primary human coronary artery smooth muscle cells; actives raise or lower the signal.

Read-out in test [5]: Vascular cell adhesion molecule 1 (VCAM1), VCAM1 (gene 7412)
Nature of the test: BSK_CASM3C_VCAM1: BioMAP Diversity Plus: CASM3C Assay for Vascular cell adhesion molecule 1 (VCAM1) Biomarker Activity (AID 2283055).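 Also: VCAM-1 protein level quantified by ELISA on the cells.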 The following applies: primary human coronary artery smooth muscle cells; actives raise or lower the signal.

Read-out in test [6]: Epidermal growth factor receptor (EGFR), EGFR (gene 1956)
Nature of the test: BSK_hDFCGF_EGFR: BioMAP Diversity Plus: hDFCGF Assay for Epidermal growth factor receptor (EGFR) Biomarker Activity (AID 2283057). As to conditions: primary human foreskin fibroblasts; actives raise or lower the signal. The method in brief:
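EGFR levels by ELISA in human dermal fibroblast cultures, 24 h post-treatment, fitted bidirectionally versus DMSO. Parallel wells stained with sulforhodamine B to detect overt cytotoxicity.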

Read-out in test [7]: Interleukin-8 (IL8), CXCL8 (gene 3576)
Nature of the test: BSK_hDFCGF_IL8: BioMAP Diversity Plus: hDFCGF Assay for Interleukin-8 (IL8) Biomarker Activity (AID 2283058). The following applies: primary human foreskin fibroblasts; actives raise or lower the signal. The essentials: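 IL-8 levels read by ELISA at 24 hours after dosing human skin fibroblast cultures. Parallel SRB staining assessed overt cytotoxicity, and gain or loss of signal was fitted against DMSO control.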

The nature of test [8]: BSK_hDFCGF_Proliferation: Cell Proliferation Assessment in the BioMAP Diversity Plus: hDFCGF Assay (AID 2283059).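 Also: curves fitted for both rise and fall of signal versus DMSO baseline.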 As to conditions: primary human foreskin fibroblasts. The method in brief: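 This proliferation readout used SRB total-protein staining of human foreskin fibroblasts […], normalized to DMSO with bidirectional curve fitting.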
A short description of test [9]: BSK_hDFCGF_SRB: Viability Assessment in the BioMAP Diversity Plus: hDFCGF Assay (AID 2283061).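 Also: cells exposed to compound for 24 h before the read.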 As to conditions: primary human foreskin fibroblasts. The essentials: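 Viability was read as total protein: after 10% TCA fixation, wells were stained with 0.1% sulforhodamine B and read at 560 nm. Primary human foreskin fibroblasts were dosed for 24 h, with bidirectional fitting versus DMSO.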

Read-out in test [10]: TIMP metallopeptidase inhibitor 1 (TIMP1), TIMP1 (gene 7076)
Briefly: BSK_hDFCGF_TIMP1: BioMAP Diversity Plus: hDFCGF Assay for TIMP metallopeptidase inhibitor 1 (TIMP1) Biomarker Activity (AID 2283062). As to conditions: primary human foreskin fibroblasts; actives raise or lower the signal. The method in brief: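 TIMP-1 measured by ELISA 24 h after chemical dosing of primary human skin fibroblasts, with gain or loss fitted relative to DMSO. Parallel SRB staining (560 nm) monitored overt cytotoxicity.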

Read-out in test [11]: Monokine induced gamma interferon (MIG), CXCL9 (gene 4283)
Briefly: BSK_hDFCGF_MIG: BioMAP Diversity Plus: hDFCGF Assay for Monokine induced gamma interferon (MIG) Biomarker Activity (AID 2283063). The following applies: primary human foreskin fibroblasts; actives raise or lower the signal. The essentials:
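Human primary foreskin fibroblasts in the hDFCGF system, exposed to test chemical for 24 h; MIG measured by ELISA. Bidirectional curve fitting against DMSO negative control as activity baseline.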

Read-out in test [12]: Matrix Metallopeptidase 1 (MMP1), MMP1 (gene 4312)
Briefly: BSK_hDFCGF_MMP1: BioMAP Diversity Plus: hDFCGF Assay for Matrix Metallopeptidase 1 (MMP1) Biomarker Activity (AID 2283064). As to conditions: primary human foreskin fibroblasts; actives raise or lower the signal. The method in brief:
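ELISA read-out of MMP1 from human foreskin fibroblasts (primary skin cells), 24 h post-dose. Gain or loss of signal was fitted bidirectionally versus DMSO negative control; cytotoxicity was checked by SRB in parallel cultures.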

Read-out in test [13]: Vascular cell adhesion molecule 1 (VCAM1), VCAM1 (gene 7412)
Briefly: BSK_hDFCGF_VCAM1: BioMAP Diversity Plus: hDFCGF Assay for Vascular cell adhesion molecule 1 (VCAM1) Biomarker Activity (AID 2283065).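 As to AC50: VCAM-1 protein level quantified by ELISA after 24 h chemical exposure.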 The following applies: primary human foreskin fibroblasts; actives raise or lower the signal. The essentials:
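ELISA readout of VCAM-1 on human dermal fibroblast primary cultures, 24 h after chemical exposure. Gain or loss of signal fitted in both directions against DMSO baseline.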

Read-out in test [14]: Plasminogen activator inhibitor-1 (PAI1), SERPINE1 (gene 5054)
Nature of the test: BSK_hDFCGF_PAI1: BioMAP Diversity Plus: hDFCGF Assay for Plasminogen activator inhibitor-1 (PAI1) Biomarker Activity (AID 2283066). The following applies: primary human foreskin fibroblasts; actives raise or lower the signal. The method in brief:
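PAI-1 levels in human dermal foreskin fibroblasts were quantified by ELISA 24 h after dosing, with gain or loss analysed against DMSO. Overt cytotoxicity was checked by sulforhodamine B total-protein staining in parallel cultures.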

Read-out in test [15]: Intercellular Adhesion Molecule 1 (ICAM1), ICAM1 (gene 3383)
Nature of the test: BSK_KF3CT_ICAM1: BioMAP Diversity Plus: KF3CT Assay for Intercellular Adhesion Molecule 1 (ICAM1) Biomarker Activity (AID 2283067). The following applies: primary human keratinocytes with fibroblasts; actives raise or lower the signal. The essentials: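 Cell-surface ICAM-1 was measured by ELISA 24 h after dosing primary human skin keratinocytes co-cultured with fibroblasts. Parallel SRB staining tracked overt cytotoxicity. Gain or loss of signal was fitted relative to DMSO.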

Read-out in test [16]: Interferon-gamma inducible Protein 10 (IP10), CXCL10 (gene 3627)
Nature of the test: BSK_KF3CT_IP10: BioMAP Diversity Plus: KF3CT Assay for Interferon-gamma inducible Protein 10 (IP10) Biomarker Activity (AID 2283068). As to conditions: primary human keratinocytes with fibroblasts; actives raise or lower the signal. The essentials:
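Signal is secreted/surface IP-10 by ELISA in a human primary skin co-culture of keratinocytes and foreskin fibroblasts, taken 24 h post-dosing; DMSO served as negative control.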

Test [17] in a line: BSK_KF3CT_SRB: Viability Assessment in the BioMAP Diversity Plus: KF3CT Assay (AID 2283069).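 Also: read 24 h after compound addition.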 As to conditions: primary human keratinocytes with fibroblasts. The essentials:
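SRB read-out at 560 nm (0.1% stain, TCA-fixed cells) gauges overt cytotoxicity in a human skin keratinocyte–fibroblast co-culture 24 h post-dosing. Signal change was fitted bidirectionally relative to DMSO control.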

Read-out in test [18]: TIMP metallopeptidase inhibitor 2 (TIMP2), TIMP2 (gene 7077)
Nature of the test: BSK_KF3CT_TIMP2: BioMAP Diversity Plus: KF3CT Assay for TIMP metallopeptidase inhibitor 2 (TIMP2) Biomarker Activity (AID 2283071). As to conditions: primary human keratinocytes with fibroblasts; actives raise or lower the signal. The method in brief: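 TIMP-2 measured by ELISA at 24 h in human keratinocyte/fibroblast primary co-cultures exposed to chemicals. Both increases and decreases were fitted against DMSO. Parallel cultures were stained with SRB for total protein as an overt-cytotoxicity check.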

Read-out in test [19]: urokinase plasminogen activator (uPA), PLAU (gene 5328)
Nature of the test: BSK_KF3CT_uPA: BioMAP Diversity Plus: KF3CT Assay for urokinase plasminogen activator (uPA) Biomarker Activity (AID 2283075). As to conditions: primary human keratinocytes with fibroblasts; actives raise or lower the signal. The method in brief:
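Skin co-culture (keratinocytes + foreskin fibroblasts), human primary; 24 h post-dose; uPA by ELISA; gain/loss fit vs DMSO baseline.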

Read-out in another test: CD40, CD40 (gene 958)
Briefly: BSK_LPS_CD40: BioMAP Diversity Plus: LPS Assay for CD40 Biomarker Activity (AID 2283076). As to conditions: primary human HUVEC with PBMC; actives raise or lower the signal. The essentials: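 In the LPS system of human endothelial cells with peripheral blood mononuclear cells, CD40 levels were read by ELISA 24 h post-treatment. Signal changes in either direction were fitted against the DMSO baseline, with parallel SRB protein staining.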

On to `N#CCCCCC#N`, for which the result in test [1], in test [2], in [3], in test [4], in test [5] and in [6] was inactive. The result in test [7], in test [8], in [9], in test [10], in test [11] and in test [12] was inactive. The result in test [13], in test [14], in test [15], in test [16], in [17] and in test [18] was inactive. In addition, the outcome is “inactive” in test [19] and “inactive” with CD40, CD40 (gene 958).
For `Oc1ccc(C2(c3ccc(O)cc3)c3ccccc3-c3ccccc32)cc1`, the half-maximal activity concentration (AC50) in test [1] was 20 µM (active); in test [2] it was 178 nM (active) and 3.97 µM (active); in test [3], 2.87 µM (active) and 2.53 µM (active); in test [4] it was 20 µM (active) and 25.7 µM (active); in [5], 3.97 µM (active); in test [7], 6.24 µM (active) and 5.65 µM (active). The AC50 in [8] was 1.12 µM (active) and 927 nM (active); in [10] it was 1.47 µM (active) and 1.56 µM (active); in test [11], 3.38 µM (active) and 2.61 µM (active); in [12], 3.97 µM (active) and 2.03 µM (active); in test [13], 1.61 µM (active) and 1.41 µM (active); in test [14] it was 728 nM (active) and 803 nM (active). The AC50 in test [15] is 11.9 µM (active) and 10.4 µM (active); in test [16] it was 6.03 µM (active) and 7.32 µM (active); in test [17], 5.12 µM (active) and 5.08 µM (active); in test [18], 5.37 µM (active) and 5.43 µM (active); in test [19] it was 8.33 µM (active) and 9.87 µM (active); in the test with CD40, CD40 (gene 958), 12.1 µM (active) and 10.1 µM (active). The result in test [6] and in [9] was inactive.
With `O=[N+]([O-])C=Cc1ccccc1`, the AC50 was 20 µM (active) in test [1]; 20 µM (active) in test [2]; 2.63 µM (active) in test [3]; 8.89 µM (active) in [4]; 8.66 µM (active) in [5]; 4.35 µM (active) in [7]. In addition, the AC50 is 596 nM (active) in test [8]; 20 µM (active) in [9]; 13 µM (active) in test [10]; 2.4 µM (active) in test [11]; 3.96 µM (active) in [12]; 1.41 µM (active) in test [13]. Further, the AC50 was 4.03 µM (active) in test [14]; 6.1 µM (active) in test [15]; 6.18 µM (active) in test [16]; 2.46 µM (active) in test [17]; 8.02 µM (active) in [18]; 10.2 µM (active) in [19]. In the test with CD40, CD40 (gene 958), the AC50 is 5.97 µM (active). Further, the outcome in test [6] was inactive.

Usually AC50 stands for the midpoint of the concentration-response curve, whichever way the signal moves.
